In test [1] the target is zebrafish Thyroid Hormone Receptor alpha (TRa), thraa (gene 30670) (UniProt Q98867). Nature of the test: ATG_zfTRa_XSP2: Attagene TRANS-FACTORIAL Multi-Species (XSP1) HepG2 Assay for zebrafish Thyroid Hormone Receptor alpha (TRa) (AID 2283832).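 Note: actives raise zebrafish TRa-Gal4 reporter transcript above DMSO baseline.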 In outline:
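HepG2 cells transiently transfected with multiplexed GAL4-UAS reporter units expressing chimeric NR-Gal4 proteins; 24 h after dosing, reporter mRNA measured by RT-PCR, FAM labelling, HpaI digestion and capillary electrophoresis; gain of signal versus DMSO baseline.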

Test [2] concerns zebrafish Peroxisome Proliferator-activated Receptor gamma (PPARg), gene 557037. The test is described as follows: ATG_zfPPARg_XSP2: Attagene TRANS-FACTORIAL Multi-Species (XSP2) HepG2 Assay for zebrafish Peroxisome Proliferator-activated Receptor gamma (PPARg) (AID 2283833).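 Note: actives increase reporter signal over DMSO so AC50 reflects activation.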 In outline: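 Multi-species TRANS format in HepG2, 24 h dosing; medium also contained 3 nM 6-alpha-fluorotestosterone and 1.5 nM norgestrel to stimulate androgen receptor. Zebrafish PPARg-GAL4 induced reporter mRNA was measured by RT-PCR/capillary electrophoresis.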

Test [3] relates to turtle Thyroid Hormone Receptor, alpha (TRa), gene 101949057. The test is described as follows: ATG_trTRa_XSP2: Attagene TRANS-FACTORIAL Multi-Species (XSP1) HepG2 Assay for turtle Thyroid Hormone Receptor, alpha (TRa) (AID 2283834).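 Note: hits raise reporter mRNA over the DMSO baseline so AC50 marks activators.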 As for the experimental part: ATG_XSP2_multi-species_TRANS is a cell-based, multiplexed assay created by modifying the existing Attagene TRANS-FACTORIAL system to include a panel of nuclear receptors from some or all the following species: human (Homo sapiens), mouse (Mus musculus), frog (Xenopus laevis), zebrafish (Danio rerio), chicken (Gallus gallus), and turtle (Chrysemys picta). The ECOTOX-FACTORIAL format uses HepG2, a human liver cell line, with measurements taken at 24 hours after chemical dosing in a 24-well plate. Xsp2 included 3 nM 6-alpha-fluorotestosterone and 1.5 nM norgestrel to stimulate the androgen receptor.ATG_trTRa_XSP2 is one of 29 assay components measured or calculated from the ATG_XSP2_multi-species_TRANS assay. It is designed to make measurements of mRNA induction, a form of inducible reporter, as detected with fluorescence intensity signals by Reverse transcription polymerase chain reaction (RT-PCR) and Capillary electrophoresis technology.The assay endpoint ATG_trTRa_XSP2 was analyzed in the positive analysis fitting direction relative to DMSO as the negative control and baseline of activity. Using a type of inducible reporter, measures of mRNA for gain-of-signal activity can be used to understand the reporter gene at the transcription factor-level as they relate to the gene TR. Furthermore, this assay endpoint can be referred to as a primary readout, because this assay has produced multiple assay endpoints where this one serves a reporter gene function. To generalize the intended target to other relatable targets, this assay endpoint is annotated to the nuclear receptor intended target family, where the subfamily is non-steroidal.
(§1) Human liver HepG2 cells are transiently transfected with multiple reporter transcription units (MRTUs) in 6-well plates using FuGene 6 reagent (Roche; 3 ml FuGene/1 mg DNA). The MRTU constructs are regulated by a cis-regulating element (promoter). […] A major difference between the CIS and TRANS system is that in CIS activities of endogenous TFs are measured, whereas the TRANS assay evaluates changes in activities of exogenous, chimeric NR-Gal4 proteins. […] At the end of 24 hour incubation, total RNA was isolated using TriZol reagent (Invitrogen). The isolated RNA is then reverse-transcribed using oligo(dT) primer and Mo-MLV reverse transcriptase (Invitrogen) with DNAse I (Ambion) treatment for 30 min. The one-tenth of the produced cDNA was amplified by PCR using Taq DNA polymerase (Invitrogen) and two reporter sequence-specific primers. The PCR products were fluorescently labeled by primer extension with 6-arboxyfluorescein (6-FAM) 5'-labeled reporter sequence-specific primer (2 min at 95 C, 20 s at 68 C and 10 min at 72 C) and these products were digested with 5U of HpaI (New England Biolabs) for 2h at 37 C. The fragments were purified using Qiaquick PCR columns (Qiagen), analyzed on an ABI 3130xL genetic analyzer (Applied Biosystems) with peak positions identified by using a set of X-rhodamine (ROX)-labeled MapMarker1000 molecular weight standards (BioVentures). The raw capillary electrophoresis data was processed using Attagraph software (Attagene).

A short description of test [4]: ATG_M_61_XSP2: Attagene TRANS-FACTORIAL Multi-Species (XSP2) HepG2 Assay for M61 Transcription Factor (Internal Marker) (AID 2283835; active = hit-call score of the fitted dose curve at least 0.9, where 1 is the maximum; inactive = score below 0.9;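 note: reporter mRNA of an internal background marker read by RT-PCR and capillary electrophoresis; active means a rise in signal above the DMSO baseline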). In outline:
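First, HepG2 cells are transfected with reporter units under GAL4-UAS control. Next, chemicals are applied for 24 h. Then total RNA is reverse-transcribed, amplified, fluorescently labelled and sized by capillary electrophoresis, with gain of signal scored against DMSO.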

In test [5] the target is zebrafish Thyroid Hormone Receptor beta (TRb), thrb (gene 30607) (UniProt Q9PVE4). The test is described as follows: ATG_zfTRb_XSP2: Attagene TRANS-FACTORIAL Multi-Species (XSP1) HepG2 Assay for zebrafish Thyroid Hormone Receptor beta (TRb) (AID 2283836). In outline: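 HepG2 cells transiently transfected with multiplexed GAL4-UAS reporter units expressing chimeric NR-Gal4 proteins; read 24 h after dosing. Reporter mRNA quantified by RT-PCR, 6-FAM labelling, HpaI digest and capillary electrophoresis; gain of signal fitted relative to DMSO.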
Sequence of zebrafish Thyroid Hormone Receptor beta (TRb), thrb (gene 30607) (Q9PVE4 whole entry, looked up, the tested form may be a part): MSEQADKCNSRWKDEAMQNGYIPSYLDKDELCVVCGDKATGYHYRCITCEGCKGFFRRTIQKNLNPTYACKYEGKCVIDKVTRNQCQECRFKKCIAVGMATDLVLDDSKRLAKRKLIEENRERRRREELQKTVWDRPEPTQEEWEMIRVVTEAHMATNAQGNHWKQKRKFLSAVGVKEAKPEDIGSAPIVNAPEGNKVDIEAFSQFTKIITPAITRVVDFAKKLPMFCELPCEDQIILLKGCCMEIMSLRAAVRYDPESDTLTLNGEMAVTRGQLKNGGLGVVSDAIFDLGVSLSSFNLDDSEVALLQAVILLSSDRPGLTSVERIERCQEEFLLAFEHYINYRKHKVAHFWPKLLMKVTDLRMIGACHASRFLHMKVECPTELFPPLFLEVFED

In test [6] the target is human Thyroid hormone Receptor alpha (TRa), THRA (gene 7067) (UniProt P10827). Nature of the test: ATG_hTRa_XSP2: Attagene TRANS-FACTORIAL Multi-Species (XSP2) HepG2 Assay for human Thyroid hormone Receptor alpha (TRa) (AID 2283838). In outline: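 HepG2 cells transiently transfected with multiplexed GAL4-UAS reporter units and exogenous NR-GAL4 chimeras; 24 h chemical exposure with 3 nM 6-alpha-fluorotestosterone and 1.5 nM norgestrel present. Reporter mRNA measured by RT-PCR, FAM labelling, HpaI digestion, capillary electrophoresis; gain-of-signal versus DMSO.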
Sequence of human Thyroid hormone Receptor alpha (TRa), THRA (gene 7067) (P10827 whole entry, looked up, the tested form may be a part): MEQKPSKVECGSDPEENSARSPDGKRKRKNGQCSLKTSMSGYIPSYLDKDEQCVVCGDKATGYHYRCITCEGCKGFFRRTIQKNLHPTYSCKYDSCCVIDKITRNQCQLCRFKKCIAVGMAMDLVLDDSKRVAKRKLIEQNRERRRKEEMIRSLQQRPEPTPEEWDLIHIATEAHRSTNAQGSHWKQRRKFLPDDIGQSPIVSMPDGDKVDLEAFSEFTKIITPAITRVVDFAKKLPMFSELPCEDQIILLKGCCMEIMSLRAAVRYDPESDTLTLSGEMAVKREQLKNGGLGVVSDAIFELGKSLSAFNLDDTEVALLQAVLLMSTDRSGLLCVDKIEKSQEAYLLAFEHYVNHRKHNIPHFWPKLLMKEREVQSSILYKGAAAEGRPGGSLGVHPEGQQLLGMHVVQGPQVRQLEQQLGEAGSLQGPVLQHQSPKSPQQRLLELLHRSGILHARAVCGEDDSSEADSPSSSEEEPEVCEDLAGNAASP

Test [7] concerns the target frog Thyroid hormone Receptor alpha (TRa), thra-a (gene 397942) (UniProt P15204). Nature of the test: ATG_frTRa_XSP2: Attagene TRANS-FACTORIAL Multi-Species (XSP2) HepG2 Assay for frog Thyroid hormone Receptor alpha (TRa) (AID 2283839).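 For AC50: AC50 reflects induction of frog TRa-driven reporter mRNA above DMSO baseline.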 The essentials: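 Transfect HepG2 with multiple reporter units (GAL4-UAS), dose chemical, incubate 24 h. Isolate RNA, reverse-transcribe, PCR-amplify reporter, label with 6-FAM by primer extension, digest with HpaI, run capillary electrophoresis; induction scored against DMSO.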

The target of test [8] is human Thyroid hormone Receptor beta (TRb), THRB (gene 7068) (UniProt P10828). The test is described as follows: ATG_hTRb_XSP2: Attagene TRANS-FACTORIAL Multi-Species (XSP2) HepG2 Assay for human Thyroid hormone Receptor beta (TRb) (AID 2283840).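 Note: actives raise reporter mRNA so potency reflects agonist-like gain of signal.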 In outline: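 Transient transfection of human HepG2 with multi-species NR-Gal4/GAL4-UAS reporter constructs; 24 h compound treatment; RNA isolation, reverse transcription, PCR and HpaI digest; capillary electrophoresis of labeled fragments; activity fitted upward versus DMSO.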
Sequence of human Thyroid hormone Receptor beta (TRb), THRB (gene 7068) (P10828 whole entry, looked up, the tested form may be a part): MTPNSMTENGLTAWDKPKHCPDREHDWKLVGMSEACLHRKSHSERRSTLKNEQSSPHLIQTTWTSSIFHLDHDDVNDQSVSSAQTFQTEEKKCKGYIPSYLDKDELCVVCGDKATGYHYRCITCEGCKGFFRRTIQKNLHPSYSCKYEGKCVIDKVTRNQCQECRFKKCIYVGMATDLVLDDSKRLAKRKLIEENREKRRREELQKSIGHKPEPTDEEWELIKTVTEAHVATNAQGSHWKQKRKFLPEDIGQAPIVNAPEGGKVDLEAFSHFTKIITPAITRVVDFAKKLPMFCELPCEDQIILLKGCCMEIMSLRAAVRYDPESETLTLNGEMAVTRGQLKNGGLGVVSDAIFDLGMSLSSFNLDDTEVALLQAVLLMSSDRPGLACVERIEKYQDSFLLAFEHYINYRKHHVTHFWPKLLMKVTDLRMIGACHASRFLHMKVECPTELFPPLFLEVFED

Test [9] concerns the target Nuclear receptor subfamily 1 group I member 2 (Mus musculus) (UniProt O54915). The test is described as follows: ATG_mPXR_XSP2: Attagene TRANS-FACTORIAL Multi-Species (XSP1) HepG2 Assay for mouse Pregnane X Receptor (PXR) (AID 2283831). In outline: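 Reporter transcripts were quantified by RT-PCR, FAM primer extension, HpaI digestion and capillary electrophoresis after 24 h of chemical exposure in transiently transfected HepG2 cells carrying chimeric receptor-GAL4 constructs; DMSO served as baseline.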

Test [10] is described as follows: ATG_XTT_Cytotoxicity_XSP2: Cytotoxicity Assessment in the Attagene TRANS-FACTORIAL Multi-Species (XSP2) HepG2 Assay (AID 2283837). As for the experimental part: ATG_XSP2_XTT_Cytotoxicity_multi-species is a cell-based, single-readout assay that uses HepG2, a human liver cell line, with measurements taken at 24 hours after chemical dosing in a 24-well plate.ATG_XTT_Cytotoxicity_XSP2 is an assay component measured from the ATG_XSP2_XTT_Cytotoxicity_multi-species assay. It is designed to make measurements of cell number, a form of viability reporter, as detected with fluorescence intensity signals by XTT cytotoxicity assay technology.Data from the assay component ATG_XTT_Cytotoxicity_XSP2 was analyzed into 1 assay endpoint. This assay endpoint, ATG_XTT_Cytotoxicity_XSP2, was analyzed in the positive analysis fitting direction relative to DMSO as the negative control and baseline of activity. Using a type of viability reporter, loss-of-signal activity can be used to understand changes in the viability. Furthermore, this assay endpoint can be referred to as a primary readout, because the performed assay has only produced 1 assay endpoint. To generalize the intended target to other relatable targets, this assay endpoint is annotated to the cell cycle intended target family, where the subfamily is cytotoxicity.
as §1

“And” between values parts separate entries of the source, which are not always exact repeats. Equal entries are not always repeated. Results filed as inconclusive are left out. Some structures have more than one record in an assay (separate samples or runs), and their calls can disagree. The source made the active and inactive calls. Rule for the calls, unless noted: active = hit-call score of the fitted dose curve at least 0.9, where 1 is the maximum; inconclusive = response in the unintended direction; inactive = score below 0.9.

Our source for the outcome and AC50 values is PubChem BioAssay (EPA / NIEHS).

Sequence of zebrafish Thyroid Hormone Receptor alpha (TRa), thraa (gene 30670) (Q98867 whole entry, looked up, the tested form may be a part): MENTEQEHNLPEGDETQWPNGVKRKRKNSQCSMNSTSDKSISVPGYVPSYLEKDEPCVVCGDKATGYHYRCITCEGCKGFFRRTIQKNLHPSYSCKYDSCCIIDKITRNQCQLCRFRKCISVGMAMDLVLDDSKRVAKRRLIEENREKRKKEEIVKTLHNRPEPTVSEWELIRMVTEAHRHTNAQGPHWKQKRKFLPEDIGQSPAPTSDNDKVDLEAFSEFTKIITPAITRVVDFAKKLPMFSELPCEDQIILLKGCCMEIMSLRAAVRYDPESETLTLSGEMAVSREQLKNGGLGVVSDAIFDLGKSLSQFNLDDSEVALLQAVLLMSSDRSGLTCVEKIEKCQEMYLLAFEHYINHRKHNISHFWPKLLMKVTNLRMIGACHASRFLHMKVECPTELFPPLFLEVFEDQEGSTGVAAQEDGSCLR
Sequence of frog Thyroid hormone Receptor alpha (TRa), thra-a (gene 397942) (P15204 whole entry, looked up, the tested form may be a part): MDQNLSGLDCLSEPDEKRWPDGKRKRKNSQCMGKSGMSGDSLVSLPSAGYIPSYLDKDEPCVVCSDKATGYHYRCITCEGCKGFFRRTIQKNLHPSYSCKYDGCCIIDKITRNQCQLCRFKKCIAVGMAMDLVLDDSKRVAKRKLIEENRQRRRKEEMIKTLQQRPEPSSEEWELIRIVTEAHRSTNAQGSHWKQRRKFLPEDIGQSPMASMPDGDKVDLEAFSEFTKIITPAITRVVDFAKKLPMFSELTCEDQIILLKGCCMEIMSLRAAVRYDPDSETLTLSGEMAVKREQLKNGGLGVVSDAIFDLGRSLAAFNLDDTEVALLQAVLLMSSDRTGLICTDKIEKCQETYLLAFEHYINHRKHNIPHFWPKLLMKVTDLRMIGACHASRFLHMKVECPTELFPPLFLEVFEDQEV
Sequence of Nuclear receptor subfamily 1 group I member 2 (Mus musculus) (O54915 whole entry, looked up, the tested form may be a part): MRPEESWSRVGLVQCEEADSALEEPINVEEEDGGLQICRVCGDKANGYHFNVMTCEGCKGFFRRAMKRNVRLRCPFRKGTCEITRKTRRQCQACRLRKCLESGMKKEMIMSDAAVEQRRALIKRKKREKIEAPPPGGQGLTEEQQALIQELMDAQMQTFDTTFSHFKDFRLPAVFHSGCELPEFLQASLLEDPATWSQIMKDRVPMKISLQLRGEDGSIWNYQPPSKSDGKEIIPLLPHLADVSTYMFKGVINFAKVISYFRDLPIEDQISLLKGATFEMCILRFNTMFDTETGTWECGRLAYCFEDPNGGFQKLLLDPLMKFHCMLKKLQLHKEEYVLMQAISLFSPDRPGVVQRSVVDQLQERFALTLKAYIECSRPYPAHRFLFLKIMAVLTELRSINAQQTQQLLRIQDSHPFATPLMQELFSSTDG

In the case of `CCC[CH2][Sn]([Cl])([CH2]CCC)[CH2]CCC`, the outcome in test [1], in test [2], in [3], in test [4], in test [5] and in test [6] was inactive. Besides, in test [7], the molecule was called inactive. For the same molecule, in test [8], the AC50 was 0.649 µM (active).

For `Clc1ccc(C(c2ccc(Cl)cc2)C(Cl)(Cl)Cl)cc1`, the AC50 in test [9] was 4.54 µM (active). Further, the molecule was called inactive in test [1], in test [2], in [4], in test [5], in test [6] and in test [7]. Besides, in [8], the result was inactive.

For the molecule `c1ccc2c(c1)-c1cccc3cccc-2c13`, the call in test [1], in test [2], in test [3], in test [4], in test [5] and in test [10] was inactive. The molecule was called inactive in [6], in [7] and in test [8].

With `C[C@]12C=CC3=C4CCC(=O)C=C4CC[C@H]3[C@@H]1CC[C@@H]2O`, the molecule was classed as inactive in test [1] and in [4]. For the same molecule, in [8], the AC50 was 0.0256 µM (active).

For the molecule `CC(C)(C)C(O)(CCc1ccc(Cl)cc1)Cn1cncn1` (stereo not drawn), in [9], the AC50 was 4.58 µM (active) and 5.55 µM (active). For the same molecule, the molecule was called inactive in test [1], in test [2], in test [3], in test [4], in [5] and in test [10]. Further, the molecule was classed as inactive in [6] and in test [8].

Regarding `CCCCOC(=O)c1ccccc1C(=O)OCc1ccccc1`, the molecule was called inactive in [9], in test [1], in test [2], in [3], in [4] and in test [5]. Moreover, the result in [7] and in test [8] was inactive.

Take `CCC(C)c1ccc(O)cc1` (stereo not drawn): the outcome in [9], in test [1], in test [2], in [3], in [4] and in [5] was inactive. Also, the call in test [10], in test [6], in test [7] and in [8] was inactive.

`CCCCC(CC)COC(=O)c1ccc(C(=O)OCC(CC)CCCC)c(C(=O)OCC(CC)CCCC)c1` (stereo not drawn): the AC50 in [9] is 100 µM (active). Also, the molecule was called inactive in [9], in test [1], in test [3], in [5], in [10] and in test [6]. Also, the molecule was classed as inactive in [7] and in test [8].

Consider `Oc1ccc2ccc3cccc4ccc1c2c34`, for which the AC50 in test [9] was 16.5 µM (active) and 11.1 µM (active); in test [10] it was 151 µM (active); in test [7], 22.7 µM (active). Further, the result in test [1], in [2], in test [3], in test [4], in test [5] and in test [7] was inactive.

As for `O=[N+]([O-])c1ccc(Oc2ccc(Cl)cc2Cl)cc1`, the AC50 in test [9] is 4.29 µM (active) and 2.99 µM (active). Besides, the outcome in [1], in test [2], in test [3], in test [4], in test [5] and in test [10] was inactive. The result in [6], in [7] and in [8] was inactive.

In the case of `Clc1ccc(C(c2ccc(Cl)cc2)C(Cl)Cl)cc1`, the AC50 in [9] was 7.95 µM (active). Further, the molecule was classed as inactive in [1], in [2], in test [4] and in test [8].

Consider `CCCCCOC(=O)c1ccccc1C(=O)OCCCCC`, for which the molecule was classed as inactive in [9], in test [3], in test [7] and in [8]. In addition, the AC50 in test [2] was 174 µM (active).

One may read the AC50 as the concentration at which the activity in the assay is half-maximal.
